Screening results as filed in PubChem BioAssay.
This is a sample that favours compounds with a hit; in the whole collection about 1.6% have one here.
KCNQ2 inh: KCNQ2 (rat) channel inhibition | AID 2156 | B-score at 10 µM | O88943 | CHO-K1 KCNQ2, FluxOR thallium flux, 20 min; stronger effect = lower value | actives 1.1% (n = 310,000);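 active means fluorescence ratio B-score at most minus 3 library SDs, with starting brightness B-score within 2 library SDs, cut at about -5.5 in these data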
KCNQ2 pot: potentiators of rat KCNQ2 potassium channel; O88943; CHO-K1 KCNQ2, FluxOR thallium flux fluorescence; stronger effect = higher value; B-score at 10 µM; actives 0.54% (n = 310,000); AID 2239;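 active means fluorescence ratio B-score at least 3 SD of library B-scores, with initial fluorescence B-score within 3 of them, cut at about 5.3 in these data; same plate scores as AID 2156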;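 further: B-score of peak minus minimum over baseline fluorescence ratio after K+ and Tl+ stimulus; positive B-score means potentiation of KCNQ2 with more thallium influx and brighter signal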
Kir21 conf inh: confirmation of mouse Kir2.1 potassium channel inhibitors | shares compounds with KCNQ2 pot | Kir2.1-expressing cells, FluxOR thallium flux fluorescence; stronger effect = lower value | Tl flux remaining, % of negative control (stronger effect = lower value), % at 10 µM | actives 41% (n = 2,300) | AID 2032;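 active means Primary-screen hit whose thallium flux fell at least 3 control SD below untreated wells in both duplicates, with normal baseline fluorescence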;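 further: 0% = blank wells without stimulus and 100% = stimulated no-compound controls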
Target sequence (P35561 whole entry, looked up): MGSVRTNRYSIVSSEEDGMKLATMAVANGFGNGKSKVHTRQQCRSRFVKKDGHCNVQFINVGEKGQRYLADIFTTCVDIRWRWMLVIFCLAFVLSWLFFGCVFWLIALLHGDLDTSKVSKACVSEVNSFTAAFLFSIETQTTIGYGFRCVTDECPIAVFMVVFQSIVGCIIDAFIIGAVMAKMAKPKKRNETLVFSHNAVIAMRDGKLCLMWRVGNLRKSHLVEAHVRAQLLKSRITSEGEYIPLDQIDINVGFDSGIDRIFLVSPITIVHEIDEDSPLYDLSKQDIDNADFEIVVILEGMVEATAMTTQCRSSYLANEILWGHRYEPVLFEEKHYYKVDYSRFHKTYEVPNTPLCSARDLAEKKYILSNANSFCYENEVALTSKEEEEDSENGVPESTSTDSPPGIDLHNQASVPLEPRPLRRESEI
HEK293 Tl flux: parental HEK293 activity in Kir2.1 inhibitor counter-screen; parental HEK293 cells, FluxOR thallium flux fluorescence; 0% = unstimulated blank wells; actives 19% (n = 2,300); FluxOR signal as % of negative control (100 = no effect), % at 10 µM; shares compounds with KCNQ2 pot; AID 2105;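 active means dye signal at least 3 control SD above or below untreated wells in both duplicates, raw fluorescence within 3, either direction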;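 further: percent is based on the flux ratio of peak minus minimum fluorescence over baseline F0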
CHO-K1 Tl ctr: parental CHO-K1 activity in KCNQ2 potentiator counter-screen; activity increase over 3SD of controls, % at 10 µM; actives 43% (n = 1,200); shares compounds with KCNQ2 pot; parental CHO-K1 cells, FluxOR thallium flux fluorescence; zero = vehicle mean+3SD, 100% = vehicle-minus-blank window;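 active means signal rise of at least 3 SD above the untreated control mean, in both duplicate wells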;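 further: counter screen of KCNQ2 potentiator hits so any rise reflects channel-independent effects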
KCNQ1 pot spec: human KCNQ1 counter-target activity of KCNQ2 potentiators. shares compounds with KCNQ2 pot. actives 28% (n = 1,200). CHO KCNQ1 stable, FluxOR thallium flux fluorescence; beyond 3SD, as % of vehicle-control signal. activation over 3SD threshold, % at 10 µM;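 active means fluorescence ratio rise of at least 3 SD of vehicle wells above their mean, in both replicate wells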;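 further: 0% = vehicle mean plus 3 SD and 100% = vehicle minus unstimulated blank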
KCNQ2 pot confirm: confirmation of rat KCNQ2 potassium channel potentiators. shares compounds with KCNQ2 pot. CHO-KCNQ2 cells, FluxOR thallium flux fluorescence. potentiation, less the hit threshold, % at 10 µM. actives 68% (n = 1,200). AID 2287;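 active means fluorescence ratio rising 3 SD or more over the vehicle control mean in both replicates, plus primary screen hit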;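 further: peak minus minimum thallium fluorescence divided by baseline after K/Tl stimulus; 0% = vehicle mean plus 3 SD and 100% = vehicle minus unstimulated blank difference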
Kir2-1 sel: mouse Kir2.1 off-target activity of KCNQ2 potentiators; shares compounds with KCNQ2 pot; HEK293 Kir2.1, FluxOR thallium flux fluorescence; activity over 3SD threshold, % at 10 µM; actives 2% (n = 1,200);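 active means fluorescence ratio rise of at least 3 SD above the vehicle-control mean, seen in both replicates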;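 further: 0% = vehicle mean plus 3 SD and 100% = vehicle minus no-stimulus blank window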
KCNQ2 W236L MoA: potentiates the retigabine-insensitive rat KCNQ2 W236L mutant channel; AID 2558; actives 10% (n = 940); shares compounds with KCNQ2 pot; current increase over 3SD of negative controls (%), stronger effect = higher value, % at 25 µM; CHO KCNQ2-W236L, automated patch clamp current;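 active means current increase at least 3 SD of the untreated controls above them in both duplicate recordings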
* marks the source's active call; other numbers are inactive results; i = inactive; . = no result given.

SMILES | KCNQ2 inh | KCNQ2 pot | Kir21 conf inh | HEK293 Tl flux | others
C=CC#CC1(O)CC(C)N(C)CC1C (configuration not stated) | i | . | . | .
CC(Cc1ccccn1)NC(=O)CCc1nnc(C2CCCCC2)o1 (configuration not stated) | i | . | . | .
OC(COc1ccc(CNCCc2ccccc2F)cc1)CN1CCCCC1 (configuration not stated) | i | . | . | .
CC(C)Cc1nc(SCC(=O)N2CCCCC2)c2c(=O)n(C)c(=O)n(C)c2n1 | i | 27* | i | i | CHO-K1 Tl ctr=-24;KCNQ1 pot spec=-5;KCNQ2 pot confirm=121*;Kir2-1 sel=-16;KCNQ2 W236L MoA=i
CCc1nc2sc3c(c2c(=O)n1NC(=O)CCl)CCCC3 | i | 5.7* | i | i | CHO-K1 Tl ctr=-1;KCNQ1 pot spec=-8;KCNQ2 pot confirm=-3;Kir2-1 sel=-31;KCNQ2 W236L MoA=i
Cc1ccc(NC(=O)NCC2CC2(Cl)Cl)cc1 (configuration not stated) | i | 10* | i | i | CHO-K1 Tl ctr=22*;KCNQ1 pot spec=-21;KCNQ2 pot confirm=-1;Kir2-1 sel=-31;KCNQ2 W236L MoA=i
C/C(=N/NC(=O)CNS(=O)(=O)c1ccccc1)c1ccc(Br)cc1 | i | . | . | .
O=C1NC(=S)S/C1=C\c1ccc2ccccc2c1 | i | 11* | i | i | CHO-K1 Tl ctr=55*;KCNQ1 pot spec=-12;KCNQ2 pot confirm=42*;Kir2-1 sel=-38;KCNQ2 W236L MoA=i
CC(C)c1ccc(/C=N/n2c(COc3ccccc3)n[nH]c2=S)cc1 | i | 7.7* | i | i | CHO-K1 Tl ctr=-3;KCNQ1 pot spec=-45;KCNQ2 pot confirm=9.0*;Kir2-1 sel=-15;KCNQ2 W236L MoA=i
COc1cc(C(=O)OCC(=O)c2c[nH]c3ccccc23)ccc1OCC(=O)N1CCOCC1 | i | . | . | .
COc1ccc(C(=O)NNC2=C(C(=O)C(F)(F)F)CCC2)cc1 | i | 5.5* | i | i | CHO-K1 Tl ctr=14*;KCNQ1 pot spec=32*;KCNQ2 pot confirm=6.0*;Kir2-1 sel=-37;KCNQ2 W236L MoA=i
COc1cc(C(=O)NCCC(=O)N2CCC3(CC2)NCCc2[nH]cnc23)cc(OC)c1OC | i | 0.12 | . | .
COc1ccc(C(=O)NCCn2ccc3ccccc32)c(OC)c1 | i | . | . | .
CCCCC(=O)Nc1ccccc1Oc1ccccc1 | i | 9* | . | . | CHO-K1 Tl ctr=-10;KCNQ1 pot spec=-17;KCNQ2 pot confirm=19*;Kir2-1 sel=-81;KCNQ2 W236L MoA=i
Cc1cc(-c2n[nH]c(=S)n2/N=C/C(Cl)=C/c2ccccc2)n[nH]1 | i | . | . | .
CC(NCCS(=O)(=O)c1ccc(Cl)cc1)c1cccc(Cl)c1 (configuration not stated) | i | 0.87 | 34%* | i
Cc1ccc(C)c(NC(=O)CCc2ccc(S(=O)(=O)NC3CCCCC3)cc2)c1 | i | 1.1 | . | .
COc1ccc(C(=O)O)cc1S(=O)(=O)NCCc1ccccn1 | i | 0.16 | . | .
CN(C(=O)CSc1ncnc2sc(-c3ccccc3)cc12)C1CCS(=O)(=O)C1 (configuration not stated) | i | 20* | i | 448%* | CHO-K1 Tl ctr=0.0*;KCNQ1 pot spec=-19;KCNQ2 pot confirm=76*;Kir2-1 sel=-21;KCNQ2 W236L MoA=i
O=C(N/N=C/c1ccc(N2CCCCC2)o1)C(O)(c1ccccc1)c1ccccc1 | i | . | . | .
N#CCOC(=O)C1CCN(S(=O)(=O)c2ccc3c(c2)OCCO3)CC1 | i | . | . | .
Cc1ccc(N2C(=O)C3N=NN(CC(=O)N4N=C(c5ccccc5)CC4c4ccccc4)C3C2=O)cc1 (configuration not stated) | i | 0.85 | . | .
Cc1ccc(NC(=O)CC(O)(C(F)(F)F)C(F)(F)F)c(Br)c1 | i | 8.7* | i | i | CHO-K1 Tl ctr=54*;KCNQ1 pot spec=54*;KCNQ2 pot confirm=31*;Kir2-1 sel=-39;KCNQ2 W236L MoA=i
CC(C)(C)c1ccc(OCC(=O)NCc2ccco2)c(Br)c1 | i | 5.4* | i | i | CHO-K1 Tl ctr=-11;KCNQ1 pot spec=-13;KCNQ2 pot confirm=4.0*;Kir2-1 sel=-36;KCNQ2 W236L MoA=i
CC(NC(=O)C1CCCC1)c1ccc2c(c1)OCCO2 (configuration not stated) | i | 1.8 | . | .
SMILES | KCNQ2 inh | KCNQ2 pot | Kir21 conf inh | HEK293 Tl flux | others
COc1cccc(-c2nnc(Nc3nc4c(F)cccc4s3)o2)c1 | i | 9.7* | i | 234%* | CHO-K1 Tl ctr=-7;KCNQ1 pot spec=37*;KCNQ2 pot confirm=29*;Kir2-1 sel=-22;KCNQ2 W236L MoA=i
CC(=O)Oc1cc2c(cc1Cl)C(c1cccs1)CC1(CC(C)(C)NC(=S)N1)O2 (configuration not stated) | i | 0.33 | . | .
COc1ccc(N2CCCn3c2nc2c3c(=O)n(Cc3ccc(C)cc3)c(=O)n2C)c(OC)c1 | i | . | . | .
CC(=O)C1=C(O)C(=O)N(c2cccc(Br)c2)C1c1ccccc1Cl (configuration not stated) | i | . | . | .
CCC1C(=O)NCCN1C(=O)c1ccc(OC)c(OC2CCN(C(C)=O)CC2)c1 (configuration not stated) | i | . | . | .
COc1ccc(Cl)cc1N1C(=NC(=O)C2CCCCC2)SC2CS(=O)(=O)CC21 (configuration not stated) | i | 0.94 | . | .
